# Inconclusive results are not listed. Where a call stands in place of a potency, no number is given. The source made the active and inactive calls. Unless noted, the call rests on the fitted dose curve.
# How the values were obtained:
# [1] = qHTS for Inhibitors of the Functional Ribonucleoprotein Complex (vRNP) of Lassa (LASV) Arenavirus: LASV Primary Screen - GLuc reporter signal (AID 1347082; calls by dose curve; tested in HEK293 reporter line; further: nearly all actives have a fitted effect of over 60% in size; further: potency means the concentration at half of the fitted maximal effect); details: LASV minigenome vRNP, Gaussia luciferase reporter; series mostly up to 57.5 µM
# [2] = qHTS for Inhibitors of the Functional Ribonucleoprotein Complex (vRNP) of Lassa (LASV) Arenavirus: Viability assay - alamar blue signal for LASV Primary Screen (AID 1347083; calls by dose curve; tested in HEK293 reporter line; further: nearly all actives have a fitted effect of over 80% in size); details: cell viability, alamar blue fluorescence (LASV minigenome counter-screen); series mostly up to 57.5 µM
# [3] = target: Nucleoprotein (Lymphocytic choriomeningitis virus (strain Armstrong)) (UniProt P09992); assay: qHTS for Inhibitors of the Functional Ribonucleoprotein Complex (vRNP) of Lymphocytic Choriomeningitis Arenaviruses (LCMV): LCMV Primary Screen - GLuc reporter signal (AID 1347086); details: LCMV minigenome vRNP cell assay, Gaussia luciferase reporter; series mostly up to 57.5 µM; further: nearly all actives have a fitted effect of over 70% in size; further: potency means the concentration at half of the fitted maximal effect
# Sequence of Nucleoprotein (Lymphocytic choriomeningitis virus (strain Armstrong)) (P09992 whole entry, looked up): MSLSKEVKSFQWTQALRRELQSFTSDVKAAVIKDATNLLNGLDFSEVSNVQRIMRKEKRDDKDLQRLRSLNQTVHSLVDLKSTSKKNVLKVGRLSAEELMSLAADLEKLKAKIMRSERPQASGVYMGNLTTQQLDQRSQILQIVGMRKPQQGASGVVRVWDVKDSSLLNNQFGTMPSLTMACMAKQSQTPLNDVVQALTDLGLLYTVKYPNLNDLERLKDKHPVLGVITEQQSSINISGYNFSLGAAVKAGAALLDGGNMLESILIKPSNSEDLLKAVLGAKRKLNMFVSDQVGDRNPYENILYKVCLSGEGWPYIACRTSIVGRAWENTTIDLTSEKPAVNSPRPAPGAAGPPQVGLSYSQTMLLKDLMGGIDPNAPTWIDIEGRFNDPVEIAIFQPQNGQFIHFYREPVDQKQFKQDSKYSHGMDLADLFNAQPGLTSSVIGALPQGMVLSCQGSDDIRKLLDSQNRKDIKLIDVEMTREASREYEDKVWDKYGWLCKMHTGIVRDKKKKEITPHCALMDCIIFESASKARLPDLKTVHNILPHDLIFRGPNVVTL
# [4] = qHTS for Inhibitors of the Functional Ribonucleoprotein Complex (vRNP) of Lymphocytic Choriomeningitis Arenaviruses (LCMV): Viability assay - alamar blue signal for LCMV Primary Screen (AID 1347085; calls by dose curve; tested in HEK293 reporter line; further: nearly all actives have a fitted effect of over 80% in size; further: potency means the concentration at half of the fitted maximal effect); details: alamar blue viability counter-screen, LCMV vRNP screen cells; series mostly up to 57.5 µM
# [5] = qHTS of pediatric cancer cell lines to identify multiple opportunities for drug repurposing: Primary screen for TC32 cells (AID 1347089; active means well fitted curve in the direction sought with a large enough effect; an effect the other way counts as inactive or inconclusive; further: nearly all actives have a fitted effect of over 60% in size); details: TC32 Ewing sarcoma viability, CellTiter-Glo luminescence, 48 h; series mostly up to 45.8 µM
# Summary of the method: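 A viability screen of TC32 cells was run over 48 h, with primary MIPE doses spanning 0.78 nM–46 µM and NPC doses 0.59 nM–46 µM. ATP luminescence (CellTiter-Glo) served as the read-out.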
# [6] = qHTS of pediatric cancer cell lines to identify multiple opportunities for drug repurposing: Primary screen for DAOY cells (AID 1347090; active means well fitted curve in the direction sought with a large enough effect; an effect the other way counts as inactive or inconclusive; further: nearly all actives have a fitted effect of over 55% in size); details: DAOY medulloblastoma viability, CellTiter-Glo luminescence, 48 h; series mostly up to 46 µM
# Summary of the method: (§1)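 Viability measured as metabolically active cells via CellTiter-Glo luminescence following 48 hours of compound exposure, 11-point dilutions in confirmatory testing. 500-1,000 cells/well plated 5 hours before dosing; controls were DMSO and 2.3 µM bortezomib.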
# [7] = qHTS of pediatric cancer cell lines to identify multiple opportunities for drug repurposing: Primary screen for SJ-GBM2 cells (AID 1347091; active means well fitted curve in the direction sought with a large enough effect; an effect the other way counts as inactive or inconclusive); details: SJ-GBM2 viability, CellTiter-Glo luminescence, 48 h; series mostly up to 46 µM
# Summary of the method: as §1
# [8] = qHTS of pediatric cancer cell lines to identify multiple opportunities for drug repurposing: Primary screen for A673 cells (AID 1347092; active means well fitted curve in the direction sought with a large enough effect; an effect the other way counts as inactive or inconclusive; further: nearly all actives have a fitted effect of over 45% in size); details: A673 Ewing sarcoma viability, CellTiter-Glo ATP luminescence, 48 h; series mostly up to 46 µM
# Summary of the method: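 Titration-based qHTS on A673 cells: MIPE compounds spanned 11 points (0.78 nM to 46 µM final), NPC compounds 8 points (0.59 nM to 46 µM final). Viability after 48 h was measured by ATP luminescence.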
# [9] = qHTS of pediatric cancer cell lines to identify multiple opportunities for drug repurposing: Primary screen for SK-N-MC cells (AID 1347093; active means well fitted curve in the direction sought with a large enough effect; an effect the other way counts as inactive or inconclusive); details: SK-N-MC viability, CellTiter-Glo luminescence, 48 h; series mostly up to 46 µM
# Summary of the method: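 Metabolically active cells were quantified by ATP-dependent luminescence (CellTiter-Glo, 15 min at room temperature) following 48 h treatment. Cells had been plated at 500-1,000 per well and settled for 5 h beforehand.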
smiles,measurement,setting,value
CC(CNC1CCCCC1)OC(=O)c1ccccc1 (configuration not stated),Potency,[1],inactive
same,Potency,[2],inactive
same,Potency,[3],inactive
O=C(O)c1cccc(-c2noc(-c3ccccc3F)n2)c1,Potency,[1],inactive
same,Potency,[2],inactive
same,Potency,[3],inactive
Clc1ccc(Nc2nnc(Cc3ccncc3)c3ccccc23)cc1,Potency,[1],inactive
same,Potency,[4],inactive
same,Potency,[3],inactive
CCC(=O)O[C@]1(C(=O)CCl)[C@@H](C)C[C@H]2[C@@H]3CCC4=CC(=O)C=C[C@]4(C)[C@@]3(F)[C@@H](O)C[C@@]21C,Potency,[1],inactive
same,Potency,[4],inactive
same,Potency,[3],inactive
Cc1c(C)n(CCN(C)C)c2ccc(C(=O)OCCN(C)C)cc12,Potency,[1],inactive
same,Potency,[3],inactive
CCCOc1ccc2nc(NC(=O)OC)[nH]c2c1,Potency,[1],inactive
same,Potency,[4],0.0172 µM (active)
same,Potency,[3],inactive
COc1ccc(OC(=O)N(CC(=O)O)Cc2ccc(OCCc3nc(-c4ccccc4)oc3C)cc2)cc1,Potency,[1],inactive
same,Potency,[4],inactive
same,Potency,[3],inactive
O=C(CCCN1CCN(c2ccc(F)cc2)CC1)NC1c2ccccc2CSc2ccccc21 (configuration not stated),Potency,[1],24.3 µM (active)
same,Potency,[4],inactive
CN(C)C(=O)Oc1cc(OC(=O)N(C)C)cc(C(O)CNC(C)(C)C)c1 (configuration not stated),Potency,[1],inactive
same,Potency,[4],inactive
same,Potency,[3],inactive
same,Potency,[5],inactive
same,Potency,[6],inactive
same,Potency,[7],inactive
same,Potency,[8],inactive
same,Potency,[9],inactive
CC(NCCC(c1ccccc1)c1ccccc1)c1ccccc1 (configuration not stated),Potency,[1],inactive
same,Potency,[4],inactive
COc1ccc2cc3[n+](cc2c1OC)CCc1cc2c(cc1-3)OCO2,Potency,[1],27.3 µM (active)
same,Potency,[4],inactive
same,Potency,[3],19.3 µM (active)
O=C1N(c2ccccc2)c2ccccc2C1(Cc1ccncc1)Cc1ccncc1,Potency,[1],inactive
same,Potency,[3],inactive
O=C(N[C@@H]1N=C(c2ccccc2F)c2cccc3c2N(CC3)C1=O)c1cc2ccccc2[nH]1,Potency,[1],inactive
same,Potency,[4],inactive
same,Potency,[3],inactive
same,Potency,[5],inactive
same,Potency,[7],inactive
C#C[C@]1(O)CC[C@H]2[C@@H]3CCc4cc(O)ccc4[C@H]3CC[C@@]21C,Potency,[1],inactive
same,Potency,[3],inactive
O=C(NOCC1CC1)c1ccc(F)c(F)c1Nc1ccc(I)cc1Cl,Potency,[1],inactive
same,Potency,[4],inactive
same,Potency,[3],inactive
CN1CCC(=C2c3ccccc3CC(=O)c3sccc32)CC1,Potency,[1],inactive
same,Potency,[4],inactive
same,Potency,[3],inactive
COC[C@@H](c1ccc(C(F)(F)F)cc1)N1CCN(C2(C)CCN(C(=O)c3c(C)ncnc3C)CC2)C[C@H]1C,Potency,[1],inactive
same,Potency,[4],38.5 µM (active)
COc1cc(N)c(Cl)cc1C(=O)NC1CCN(Cc2ccccc2)CC1,Potency,[1],inactive
same,Potency,[4],inactive
same,Potency,[3],inactive
COc1cc(O)c(C(=O)c2ccccc2)cc1S(=O)(=O)O,Potency,[1],inactive
same,Potency,[3],inactive
CN(C)CC/C=C1\c2ccccc2Sc2ccc(Cl)cc21,Potency,[1],inactive
same,Potency,[4],inactive
same,Potency,[3],inactive
O=c1[nH]c(=O)n([C@H]2C[C@H](O)[C@@H](CO)O2)cc1C(F)(F)F,Potency,[1],inactive
same,Potency,[4],15.8 µM (active)
same,Potency,[3],inactive
CN1CCN(CCC(=O)N2c3ccccc3Sc3ccc(C(F)(F)F)cc32)CC1,Potency,[1],inactive
same,Potency,[3],inactive
C[C@@H]1CN(CCCn2c3ccccc3c3ccccc32)C[C@H](C)N1,Potency,[1],inactive
same,Potency,[4],inactive
same,Potency,[3],inactive
CCOC(=O)OC(C)OC1=C(C(=O)Nc2ccccn2)N(C)S(=O)(=O)c2ccccc21 (configuration not stated),Potency,[1],inactive
same,Potency,[2],inactive
same,Potency,[3],inactive
CCCSS/C(CCO)=C(\C)N(C=O)Cc1cnc(C)nc1N,Potency,[1],inactive
same,Potency,[3],inactive
CCCS(=O)c1ccc2nc(NC(=O)OC)[nH]c2c1 (configuration not stated),Potency,[1],inactive
same,Potency,[3],inactive
O=S(=O)(O)NC1CCCCC1,Potency,[1],inactive
same,Potency,[4],inactive
same,Potency,[3],inactive
O=C(Nc1ccc([N+](=O)[O-])cc1Cl)c1cc(Cl)ccc1O,Potency,[1],inactive
same,Potency,[4],inactive
O=C(OCC(O)CO)c1ccccc1Nc1ccnc2cc(Cl)ccc12 (configuration not stated),Potency,[1],inactive
same,Potency,[3],inactive
CN1CCC(Nc2ncc3ncnc(Nc4ccc(F)c(Cl)c4)c3n2)CC1,Potency,[1],inactive
same,Potency,[4],inactive
same,Potency,[3],inactive
CCCCCCCCCCCCCCCC[N+](C)(C)Cc1ccccc1,Potency,[1],inactive
same,Potency,[4],inactive
CCN(CC)CCOc1ccc(C(O)(Cc2ccc(Cl)cc2)c2ccc(C)cc2)cc1 (configuration not stated),Potency,[1],inactive
same,Potency,[4],inactive
same,Potency,[3],inactive
CC/C(=C(/CC)c1ccc(O)cc1)c1ccc(O)cc1,Potency,[1],inactive
same,Potency,[4],inactive
O=Cc1ccc(O)c(O)c1O,Potency,[1],inactive
same,Potency,[4],inactive
same,Potency,[3],inactive
CCOC(=O)[C@H](CCc1ccccc1)N[C@@H](C)C(=O)N(CC(=O)O)C1Cc2ccccc2C1,Potency,[1],inactive
same,Potency,[4],inactive
same,Potency,[3],inactive
CN(C)CCN(Cc1ccc(Cl)cc1)c1ccccn1,Potency,[1],inactive
same,Potency,[4],inactive
same,Potency,[3],inactive
CCCCOc1ccc(CC(=O)NO)cc1,Potency,[1],inactive
same,Potency,[4],inactive
same,Potency,[3],inactive
CCOC(=O)Nc1ccc(NCc2ccc(F)cc2)nc1N,Potency,[1],inactive
same,Potency,[4],inactive
same,Potency,[3],inactive
